The record followed here is ChEMBL document CHEMBL2218924, “A broad activity screen in support of a chemogenomic map for kinase signalling research and drug discovery” (Biochem J, 2013).

The structures appear in SMILES notation.

For assay [1], the target named is T1, CDK9/cyclin T1 (Homo sapiens) (UniProt O60563+P50750). To be noted: at 1 µM.
Assay [2] addresses T1, CDK9/cyclin T1 (Homo sapiens). To be noted: at 10 µM.
Assay [3] addresses T2, Serine/threonine-protein kinase Chk1 (Homo sapiens) (UniProt O14757).
T2 sequence (whole entry): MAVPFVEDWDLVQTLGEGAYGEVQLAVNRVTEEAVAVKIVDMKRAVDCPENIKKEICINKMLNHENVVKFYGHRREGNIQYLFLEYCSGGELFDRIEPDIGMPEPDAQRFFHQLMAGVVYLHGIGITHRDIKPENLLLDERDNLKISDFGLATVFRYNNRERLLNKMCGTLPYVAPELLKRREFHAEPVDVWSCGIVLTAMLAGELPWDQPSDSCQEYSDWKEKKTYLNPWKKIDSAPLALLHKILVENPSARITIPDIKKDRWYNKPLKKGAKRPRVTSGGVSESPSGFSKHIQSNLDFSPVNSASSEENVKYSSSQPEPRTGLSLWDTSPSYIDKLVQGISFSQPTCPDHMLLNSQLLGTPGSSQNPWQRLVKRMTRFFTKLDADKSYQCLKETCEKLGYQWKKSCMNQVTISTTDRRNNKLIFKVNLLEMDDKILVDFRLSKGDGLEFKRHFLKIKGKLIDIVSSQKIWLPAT
To be noted: at 1 µM.

Assay [4] concerns the target T2, Serine/threonine-protein kinase Chk1 (Homo sapiens). As to conditions: at 10 µM.
Assay [5] deals with Serine/threonine-protein kinase Chk2 (Homo sapiens) (UniProt O96017). As to conditions: at 1 µM.
Sequence of Serine/threonine-protein kinase Chk2 (Homo sapiens) (O96017 whole entry): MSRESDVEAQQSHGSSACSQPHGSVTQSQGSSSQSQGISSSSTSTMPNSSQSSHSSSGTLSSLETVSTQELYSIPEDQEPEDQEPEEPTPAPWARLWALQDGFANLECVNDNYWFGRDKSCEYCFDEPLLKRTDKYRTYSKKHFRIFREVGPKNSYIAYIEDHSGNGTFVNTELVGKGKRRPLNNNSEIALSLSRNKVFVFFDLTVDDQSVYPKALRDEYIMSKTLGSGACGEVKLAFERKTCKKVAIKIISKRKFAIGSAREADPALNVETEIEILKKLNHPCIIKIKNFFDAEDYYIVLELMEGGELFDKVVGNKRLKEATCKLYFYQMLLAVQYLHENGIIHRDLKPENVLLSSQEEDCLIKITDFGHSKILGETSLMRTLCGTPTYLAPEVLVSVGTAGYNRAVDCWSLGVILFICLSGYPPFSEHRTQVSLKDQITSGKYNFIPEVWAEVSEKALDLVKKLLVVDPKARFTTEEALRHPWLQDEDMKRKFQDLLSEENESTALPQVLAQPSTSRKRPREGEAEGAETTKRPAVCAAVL
Assay [6] shares this target. To be noted: at 10 µM.
The target of assay [7] is Casein kinase I isoform gamma-1 (Homo sapiens) (UniProt Q9HCP0). To be noted: at 1 µM.
Sequence of Casein kinase I isoform gamma-1 (Homo sapiens) (Q9HCP0 whole entry, looked up, canonical isoform): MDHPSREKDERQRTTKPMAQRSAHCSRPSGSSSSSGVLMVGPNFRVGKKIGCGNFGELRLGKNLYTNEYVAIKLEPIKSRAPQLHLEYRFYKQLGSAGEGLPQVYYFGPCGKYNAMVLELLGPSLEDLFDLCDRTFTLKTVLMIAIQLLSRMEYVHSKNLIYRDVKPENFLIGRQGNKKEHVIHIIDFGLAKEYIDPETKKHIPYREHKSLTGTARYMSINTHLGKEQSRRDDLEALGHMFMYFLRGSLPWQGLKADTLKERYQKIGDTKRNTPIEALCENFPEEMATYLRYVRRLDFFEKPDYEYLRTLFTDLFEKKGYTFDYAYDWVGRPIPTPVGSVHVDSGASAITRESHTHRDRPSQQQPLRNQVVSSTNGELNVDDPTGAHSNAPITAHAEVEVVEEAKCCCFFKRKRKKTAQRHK
The target is the same in assay [8]. To be noted: at 10 µM.
Assay [9] concerns the target Casein kinase I isoform delta (Homo sapiens) (UniProt P48730). To be noted: at 1 µM.
Assay [10] shares this target. To be noted: at 10 µM.
For assay [11], the target named is T3, Casein kinase II (Homo sapiens) (UniProt P67870+P68400+P19784). As to conditions: at 1 µM.
T3 sequence (P19784 whole entry, looked up): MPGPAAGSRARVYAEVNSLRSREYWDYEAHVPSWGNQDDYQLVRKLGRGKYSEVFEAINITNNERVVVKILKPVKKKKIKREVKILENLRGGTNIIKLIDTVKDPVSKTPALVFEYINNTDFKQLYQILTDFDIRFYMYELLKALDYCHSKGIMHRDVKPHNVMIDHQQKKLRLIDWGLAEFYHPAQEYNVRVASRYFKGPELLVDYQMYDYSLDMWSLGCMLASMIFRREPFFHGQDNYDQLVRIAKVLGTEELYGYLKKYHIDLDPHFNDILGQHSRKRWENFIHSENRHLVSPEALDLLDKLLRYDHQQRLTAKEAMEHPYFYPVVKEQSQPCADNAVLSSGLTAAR
T3 sequence (P67870 whole entry, looked up): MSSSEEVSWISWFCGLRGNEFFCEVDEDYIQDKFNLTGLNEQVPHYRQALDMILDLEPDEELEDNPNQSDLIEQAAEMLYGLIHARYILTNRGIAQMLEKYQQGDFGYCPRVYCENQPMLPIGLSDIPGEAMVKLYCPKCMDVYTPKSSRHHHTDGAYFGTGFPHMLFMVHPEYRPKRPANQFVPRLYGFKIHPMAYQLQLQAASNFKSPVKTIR
T3 sequence (P68400 whole entry, looked up): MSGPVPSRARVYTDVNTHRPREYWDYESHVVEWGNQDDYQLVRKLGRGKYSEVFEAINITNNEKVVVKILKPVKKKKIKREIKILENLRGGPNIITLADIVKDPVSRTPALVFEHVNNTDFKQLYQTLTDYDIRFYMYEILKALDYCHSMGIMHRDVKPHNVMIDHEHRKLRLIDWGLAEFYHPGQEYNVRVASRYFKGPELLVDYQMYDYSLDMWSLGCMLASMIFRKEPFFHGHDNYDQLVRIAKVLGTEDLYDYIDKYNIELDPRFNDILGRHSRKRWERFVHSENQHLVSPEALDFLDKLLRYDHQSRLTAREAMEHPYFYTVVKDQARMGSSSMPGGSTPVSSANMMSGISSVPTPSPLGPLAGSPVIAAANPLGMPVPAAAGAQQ
In assay [12] the target is T3, Casein kinase II (Homo sapiens). To be noted: at 10 µM.
The target of assay [13] is Casein kinase II subunit alpha' (Homo sapiens) (UniProt P19784). As to conditions: at 1 µM.
Sequence of Casein kinase II subunit alpha' (Homo sapiens) (P19784 whole entry, looked up): as the sequence (P19784 whole entry, looked up) above
Assay [14] shares this target. To be noted: at 10 µM.
For assay [15], the target named is Dual specificity protein kinase CLK2 (Homo sapiens) (UniProt P49760). As to conditions: at 1 µM.
Sequence of Dual specificity protein kinase CLK2 (Homo sapiens) (P49760 whole entry, looked up): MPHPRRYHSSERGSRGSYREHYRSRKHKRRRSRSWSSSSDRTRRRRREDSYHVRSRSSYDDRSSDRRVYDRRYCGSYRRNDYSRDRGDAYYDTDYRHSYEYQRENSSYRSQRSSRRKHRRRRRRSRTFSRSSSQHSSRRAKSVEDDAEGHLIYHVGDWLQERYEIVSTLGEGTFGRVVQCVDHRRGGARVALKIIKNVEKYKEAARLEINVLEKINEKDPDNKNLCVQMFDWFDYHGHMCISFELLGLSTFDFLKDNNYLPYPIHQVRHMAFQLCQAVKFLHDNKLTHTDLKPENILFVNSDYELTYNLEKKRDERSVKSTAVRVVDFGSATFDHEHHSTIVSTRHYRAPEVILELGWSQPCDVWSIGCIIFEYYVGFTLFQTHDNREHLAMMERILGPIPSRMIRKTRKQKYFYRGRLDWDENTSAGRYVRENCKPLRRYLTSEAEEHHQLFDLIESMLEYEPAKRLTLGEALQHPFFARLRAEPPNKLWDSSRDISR
Assay [16] shares this target. As to conditions: at 10 µM.
The target in assay [17] is Dual specificity protein kinase CLK3 (Homo sapiens) (UniProt P49761). As to conditions: at 1 µM.
Sequence of Dual specificity protein kinase CLK3 (Homo sapiens) (P49761 whole entry, looked up): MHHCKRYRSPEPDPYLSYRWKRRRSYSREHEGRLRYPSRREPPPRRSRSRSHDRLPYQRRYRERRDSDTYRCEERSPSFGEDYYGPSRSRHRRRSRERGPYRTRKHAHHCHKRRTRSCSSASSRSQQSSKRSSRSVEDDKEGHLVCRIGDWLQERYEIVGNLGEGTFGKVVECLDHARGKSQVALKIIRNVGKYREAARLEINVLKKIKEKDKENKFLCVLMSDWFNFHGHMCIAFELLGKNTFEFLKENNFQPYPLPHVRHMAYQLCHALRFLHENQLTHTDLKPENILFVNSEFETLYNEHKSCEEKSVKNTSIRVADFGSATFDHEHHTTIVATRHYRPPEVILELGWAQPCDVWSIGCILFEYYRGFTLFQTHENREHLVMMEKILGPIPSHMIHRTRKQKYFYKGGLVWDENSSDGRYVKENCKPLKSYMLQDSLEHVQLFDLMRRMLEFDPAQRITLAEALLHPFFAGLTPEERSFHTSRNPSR
Assay [18] shares this target. As to conditions: at 10 µM.
Assay [19] concerns the target Tyrosine-protein kinase CSK (Homo sapiens) (UniProt P41240). As to conditions: at 1 µM.
The target is the same in assay [20]. To be noted: at 10 µM.

Sequence of Casein kinase I isoform delta (Homo sapiens) (P48730 whole entry, looked up, canonical isoform): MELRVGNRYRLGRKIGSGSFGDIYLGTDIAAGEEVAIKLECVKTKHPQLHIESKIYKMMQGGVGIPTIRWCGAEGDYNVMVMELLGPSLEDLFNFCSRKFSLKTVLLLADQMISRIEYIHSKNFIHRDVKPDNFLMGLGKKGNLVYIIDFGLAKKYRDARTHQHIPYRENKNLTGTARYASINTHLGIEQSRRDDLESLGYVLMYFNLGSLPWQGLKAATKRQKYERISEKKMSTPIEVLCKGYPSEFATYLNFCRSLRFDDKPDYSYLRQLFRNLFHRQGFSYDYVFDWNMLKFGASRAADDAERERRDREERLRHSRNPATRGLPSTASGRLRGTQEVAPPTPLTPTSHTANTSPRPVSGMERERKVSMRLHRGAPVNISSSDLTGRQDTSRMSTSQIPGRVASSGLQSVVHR
Sequence of Tyrosine-protein kinase CSK (Homo sapiens) (P41240 2-450 limits assumed): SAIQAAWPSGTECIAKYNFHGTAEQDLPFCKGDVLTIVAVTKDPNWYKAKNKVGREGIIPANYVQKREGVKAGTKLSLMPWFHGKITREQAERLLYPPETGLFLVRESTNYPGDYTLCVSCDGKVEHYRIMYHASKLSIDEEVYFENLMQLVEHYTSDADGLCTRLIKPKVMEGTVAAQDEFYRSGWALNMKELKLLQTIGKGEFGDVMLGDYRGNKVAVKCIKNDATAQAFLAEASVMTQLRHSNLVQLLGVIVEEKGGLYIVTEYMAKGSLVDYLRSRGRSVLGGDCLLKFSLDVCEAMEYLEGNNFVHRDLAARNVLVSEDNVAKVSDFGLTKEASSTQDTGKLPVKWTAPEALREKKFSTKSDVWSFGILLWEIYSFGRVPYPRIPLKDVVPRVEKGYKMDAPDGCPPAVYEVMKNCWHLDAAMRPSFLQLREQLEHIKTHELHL

As for `O=C1Nc2ccc3ncsc3c2/C1=C/c1c[nH]cn1`, the residual activity in [1] is 5%; in assay [2], 3%; in [3], 35%; in [4] it was 8%; in assay [5] it was 50%; in assay [6], 15%. Also, the residual activity in assay [7] was 70%; in assay [8], 28%; in [9], 23%; in assay [10], 4%; in [11] it was 30%; in assay [12], 1%. For the same compound, the residual activity in [13] is 12%; in [14] it was -1%; in [15], 8%; in assay [16] it was 3%; in assay [17] it was 38%; in assay [18], 3%. The residual activity in assay [19] stood at 104%; in [20], 96%.

For `O=C1NC(=O)c2c1c1c3ccccc3n3c1c1c2c2ccccc2n1C1CCC3O1`, the residual activity in assay [1] stood at 71%; in assay [2] it was 66%; in assay [3] it was 25%; in [4], 20%; in assay [5] it was 26%; in assay [6], 24%. Moreover, the residual activity amounted to 75% in assay [9]; 75% in assay [10]; 63% in [13]; 49% in assay [14]; 100% in assay [15]; 92% in assay [16]. The residual activity in assay [17] came out at 95%; in [18], 85%.

Regarding `COC(=O)[C@@]1(O)C[C@H]2O[C@]1(C)n1c3ccccc3c3c4c(c5c6ccccc6n2c5c31)C(=O)NC4`, the residual activity in [1] is 10%; in [2], 2%; in [3], 1%; in assay [4], -1%; in [5], 3%; in [6], 1%. The residual activity in assay [7] came out at 93%; in assay [8], 57%; in assay [9], 79%; in assay [10], 37%; in assay [11] it was 93%; in assay [12], 82%. Moreover, the residual activity in [13] stood at 108%; in [14] it was 90%; in assay [15] it was 1%; in assay [16], 4%; in assay [17], 72%; in assay [18], 33%. The residual activity in [19] is 71%; in assay [20] it was 18%.

In the case of `COc1ccc2c(c1)/C(=C/c1cnc[nH]1)C(=O)N2`, the residual activity in [1] was 32%; in assay [2], 7%; in assay [3] it was 77%; in assay [4] it was 30%; in [5] it was 67%; in assay [6] it was 25%. Further, the residual activity in [8] was 67%; in [9], 81%; in assay [10], 37%; in [14] it was 32%; in [15] it was 50%; in assay [16], 10%.

On to `CN[C@@H]1C[C@H]2O[C@@](C)([C@@H]1OC)n1c3ccccc3c3c4c(c5c6ccccc6n2c5c31)C(=O)NC4`, for which the residual activity came out at 77% in [9]; 46% in [10]; 81% in assay [11]; 85% in assay [12]; 83% in assay [13]; 85% in [14].

As for `c1cc(-c2cnn3cc(-c4ccc(OCCN5CCCCC5)cc4)cnc23)ccn1`, the residual activity was 35% in [1]; 5% in [2]; 101% in assay [3]; 87% in assay [4]; 63% in [8]; 21% in assay [9]. The residual activity came out at 3% in assay [10]; 82% in [11]; 27% in [12]; 26% in assay [13]; 1% in assay [14]; 26% in assay [15]. The residual activity came to 3% in assay [16]; 62% in assay [17]; 23% in assay [18]; 100% in assay [19]; 64% in assay [20].

Take `O=[N+]([O-])/C=C/c1ccc2c(c1)OCO2`: the residual activity in [1] amounted to 112%; in assay [2] it was 100%; in [3] it was 85%; in assay [4], 101%; in assay [5] it was 85%; in [6], 85%. Also, the residual activity stood at 83% in [7]; 98% in [9]; 113% in assay [10]; 105% in [11]; 126% in assay [12]; 134% in assay [13]. The residual activity in assay [14] came to 102%; in assay [15] it was 121%; in [16], 101%; in [17], 91%; in [19] it was 112%; in assay [20] it was 100%.

As for `CC(C)(C)c1cc(C=C(C#N)C#N)cc(Br)c1O`, the residual activity is 105% in [3]; 105% in assay [4]; 96% in assay [5]; 99% in assay [6]; 104% in [7]; 97% in [8]. For the same compound, the residual activity in assay [9] was 99%; in assay [10], 48%; in assay [11] it was 113%; in [12], 114%; in assay [13] it was 121%; in assay [14] it was 113%. The residual activity in assay [15] turned out to be 99%; in assay [16] it was 103%; in assay [17], 100%; in assay [18], 108%; in assay [19], 103%; in assay [20], 105%.

Turning to `CCc1nc(-c2ccc(OC)cc2)[nH]c1-c1ccncc1`, the residual activity in assay [9] turned out to be 74%; in assay [10] it was 37%; in [13], 121%; in assay [14], 100%; in assay [15], 101%; in [16], 74%. In addition, the residual activity in assay [19] was 123%; in [20], 102%.
